Screening data from PubChem.
Shown are actives, neighbours in structure and some others; about 19% of the full set was active somewhere.
ELG1 repair inh: inhibitors of ELG1-dependent DNA repair in HEK293T cells; HEK293T ELG1-luciferase reporter, luminescence, 16 h; DNA damage induced by 5-fluorouridine; Potency, µM (top dose mostly 46.1 µM), inactives show top-dose activity change, negative = inhibition, most hits filed as inhibitors; actives 2.3% (n = 330,000); also: potency is read from the fitted curve at half-maximal effect; nearly all actives have a fitted effect of over 55% in size
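Cells (2,000 per well) received 5-fluorouridine plus test compound or DMSO and were incubated 16 hr at 37 °C, 5% CO2. Luciferase activity was read by luminescence 30 min after ONE-Glo addition; signal suppression marked inhibition of damage-induced ELG1 function.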
IL-1B inflam inh: inflammasome signaling inhibition, IL-1 beta readout; THP-1 LPS/ATP IL-1B secretion, AlphaLISA, 16 h; active compounds read low; activity change, % at 57.5 µM; actives 4.7% (n = 360,000); in the data active = activity change below about -50%; inconclusive = mostly about -30% to -49%
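THP-1 cells pretreated 1 hr with compounds (up to 57.5 uM final), then stimulated with LPS (250 ng/mL final) plus ATP (1.25 mM final); secreted IL-1B measured by AlphaLISA after 16 hr, decreased signal indicating inhibition.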
HT1080-NT tox: kills 2HG-producing HT-1080-NT fibrosarcoma cells. Potency, µM (highest dose often 46.1 µM), for inactives: at the top dose activity, negative = less viability, usual class: cytotoxic. actives 1.6% (n = 360,000). HT-1080-NT fibrosarcoma viability, CellTiter-Glo ATP luminescence, 48 h;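 also: NT is the 2HG producing partner of a matched IDH1 knockdown line; potency is read from the fitted curve at half-maximal effect; 0% = DMSO-treated cells and -100% = media-only wells without cells; nearly all actives have a fitted effect of over 55% in size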
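Viability by CellTiter-Glo luminescence after 48 h compound exposure at 37C of HT-1080-NT cells (750/well, RPMI, 5% FBS). % activity scaled between DMSO wells and medium-only wells, then curve-fitted and categorized by curve class.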
HT1080 IDH1KD tx: HT-1080 IDH1 knockdown cell toxicity (counter line); HT-1080 IDH1 knockdown viability, ATP luminescence, 48 h; Potency, µM (highest dose often 46.1 µM), inactives show at the highest dose activity, negative = toxicity, usual class: cytotoxic; actives 2% (n = 360,000); AID 686971;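 also: potency is read from the fitted curve at half-maximal effect; 0% = DMSO wells and -100% = cell-free medium wells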
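Using the IDH1-knockdown HT-1080 line run in the same batch and compound series as the NT line, viability after 48 h at 37 °C was determined by CellTiter-Glo luminescence and expressed as % activity.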
TDP1 cell noCPT: qHTS for Inhibitors of human tyrosyl-DNA phosphodiesterase 1 (TDP1): qHTS in cells in absence of CPT; DT40 Tdp1-/- hTDP1 cells, no CPT, ATP luminescence, 48 h; Potency, µM (titrated, usually from 46.2 µM), for the others: at the top dose activity change, negative = growth inhibition, actives largely listed as inhibitors; actives 15% (n = 420,000); AID 686978, 2013; also: potency is read from the fitted curve at half-maximal effect; nearly all actives have a fitted effect of over 55% in size
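Cells were dispensed at 400 per well, compounds added by pin tool, plates incubated ≥48 hr at 37 °C, then CellTiter-Glo added for 30 min at room temperature before luminescence reading. Line: DT40 Tdp1-/- complemented with hTDP1; camptothecin omitted.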
DT40 TDP1 CPT: DT40-hTDP1 cell growth loss with CPT | chicken DT40 Tdp1-/-;hTDP1 cells + 20 nM CPT, ATP luminescence, 48 h | Potency, µM (doses to about 46.2 µM), for inactives: at the top dose activity change, negative = growth inhibition, actives largely listed as inhibitors | actives 12% (n = 420,000) | AID 686979; also: potency is read from the fitted curve at half-maximal effect; nearly all actives have a fitted effect of over 55% in size
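Cell growth measured by CellTiter-Glo luminescence after a minimum 48 h, 37 C compound exposure with 20 nM CPT in Tdp1-knockout DT40 cells stably expressing hTDP1, seeded 400/well; qHTS titration format.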
Starred values were filed as active, the others as inactive; ? = inconclusive; . = no result shown; [ ] = another dose, or the depositor's remark. Unless noted, calls follow the shape of the dose curve; as a rule, active = well fitted curve in the direction sought with a large enough effect; inconclusive = small, poorly fitted or top-dose-only effect, or another doubt; inactive = no such curve, though single readings can be large; an effect the other way counts as inactive or inconclusive. Unless noted, % is scaled to controls: 0 for no effect and ±100 for the full control effect.

SMILES	ELG1 repair inh	IL-1B inflam inh	HT1080-NT tox	HT1080 IDH1KD tx	TDP1 cell noCPT	DT40 TDP1 CPT
COc1ccc(NC(=O)Cc2ccc(Cl)c(Cl)c2)cn1	8%	0	-4%	-2%	-16%	-3%
CCc1nc(SCC(=O)N2CCc3ccccc32)c2oc3ccccc3c2n1	.	6	-1%	1%	1%	5%
CC(Sc1nnc(Cn2c(=O)sc3ccccc32)n1C)c1ccccc1 (configuration not stated)	3%	7	-7%	0%	-24%	?
O=C(Nc1c2c(nn1-c1ccccc1)CS(=O)(=O)C2)C1CC1	.	-3	3%	6%	-6%	-2%
CCNc1ncc2ncc(=O)n(C)c2n1	.	.	.	.	-29%	?
CC[N+](C)(CC)CC(=O)Nc1c(C)cccc1C	.	.	.	.	-5%	-1%
Cc1ccccc1C(=O)OCc1cc(=O)n2nc(C3CC3)sc2n1	.	.	.	.	-24%	-14%
CC(C)(CNC(=O)c1ccc(-c2ccccc2Cl)o1)N1CCOCC1	?	-56*	1%	-10%	?	-29%
O=C(c1ccco1)N1CCN(c2nc3c(Cl)cccc3s2)CC1	.	.	.	.	-29%	-28%
Cc1cn2c(=O)cc(COc3cccc(NC(=O)c4ccccc4C)c3)nc2s1	.	.	.	.	?	-21%
COC(=O)C1(C)NC(c2ccc(F)cc2)C2C(=O)N(c3ccc(C)cc3)C(=O)C21 (configuration not stated)	5%	13	0%	3%	2%	1%
Cc1nc(N2CCCC2)ncc1C(=O)NCc1ccc(Cl)cc1	.	.	.	.	?	-7%
O=C1c2cccc3cccc(c23)C(=O)N1Cc1ccccn1	.	-8	-6%	0%	-20%	-5%
CCN1C(=O)C(O)(c2c[nH]c3ccccc23)c2cc(Br)ccc21 (configuration not stated)	.	.	.	.	?	-10%
Cc1sc2ncn(CC(=O)N(C)c3cccc(C(F)(F)F)c3)c(=O)c2c1S(=O)(=O)N1CCN(c2ncccn2)CC1	.	.	.	.	-6%	-9%
Cc1cc(-c2ccc(S(=O)(=O)Nc3ccc(Cl)cc3)cc2)on1	.	.	.	.	18µM*	16µM*
Cc1cc(C(O)c2ncc(-c3ccc(Cl)cc3)[nH]2)ccc1F (configuration not stated)	.	-13	?	?	?	18µM*
CC(=O)Nc1ccc(C(=O)Nc2cccc(S(=O)(=O)N(C)c3ccccc3)c2)cc1	?	8	-4%	-13%	?	18µM*
O=C1NC(c2ccc(Br)cc2)=N/C1=C/c1ccco1	?	13	-14%	-23%	?	7.3µM*
CCC(C(=O)Nc1cc(C(F)(F)F)ccc1Cl)n1nc(C)c2sc3ccccc3c2c1=O (configuration not stated)	.	.	.	.	16µM*	23µM*
Cc1ccc(S(=O)(=O)N2CCC(=O)N(C(COCc3ccccc3)Cc3ccccc3)CC2)cc1 (configuration not stated)	-21%	-26	-4%	0%	12µM*	?
Cc1ccc2oc(C(=O)NCc3ncc(C)[nH]3)c(C)c2c1	3%	-10	18µM*	16µM*	?	5.2µM*
O=C(Nc1ccccc1-c1ccccc1)c1ccc(Cl)c([N+](=O)[O-])c1	-17%	-100*	?	?	?	-12%
NC(=O)C1CCN(C(=O)c2ccc(NS(=O)(=O)/C=C/c3ccccc3)cc2)CC1	.	11	7%	-2%	-23%	0%
O=C(CN1Cc2ccccc2OC(c2ccccc2)C1)NCc1cccnc1 (configuration not stated)	.	.	.	.	?	-1%[9.04 µM]
SMILES	ELG1 repair inh	IL-1B inflam inh	HT1080-NT tox	HT1080 IDH1KD tx	TDP1 cell noCPT	DT40 TDP1 CPT
CCn1ccnc1CN(C)Cc1cn(-c2ccccc2)nc1-c1ccc(OC)cc1F	-17%	-74*	-19%	-30%	?	?
CCCN(C(=O)Nc1cn(CC(C)C)c(=O)c2ccccc12)c1ccc(F)cc1	.	.	.	.	18µM*	7.3µM*
O=[N+]([O-])c1cc2cccnc2c2ncccc12	7.3µM*	90	?	?	?	?
Cc1ccc(-n2c(N)cc(=O)nc2SCC(=O)NC2CCCCC2)cc1C	-6%	-1	4%	14%	5%	9%
COc1ccc(-c2noc(CN3CCCC(OCc4ccccn4)C3)n2)cc1 (configuration not stated)	?	0	2%	-2%	?	16µM*
COc1ccc(-c2cc(C(=O)Nc3cc(C)on3)no2)cc1OC	11%	0	0%	0%	0%	1%
N#Cc1nc(-c2ccccc2)cc(-c2ccccc2)n1	.	.	6%	17%	?	?
CC(=O)OC(COc1cccc(C)c1)Cn1cnc2ccccc21 (configuration not stated)	13%	0	-11%	-7%	16µM*	?
C[C@H](CO)N1C[C@H](C)[C@@H](CN(C)Cc2ccc(Cl)c(Cl)c2)Oc2c(NC(=O)C3CC3)cccc2C1=O	?	-84*	-30%	-4%	23µM*	16µM*
CCCCc1ccc(-n2nc3cc(C)c(NC(=O)c4ccc(C#N)cc4F)cc3n2)cc1	.	.	.	.	-24%	-10%
O=C1Nc2ccccc2SC(c2ccccc2)C1O (configuration not stated)	2%	36	2%	-5%	?	23µM*
COc1ccc(-c2nnc(SCC(=O)Nc3cccc(Cl)c3C)nc2-c2ccc(OC)cc2)cc1	.	.	.	.	10µM*	?
CCN(CC)c1ccc(NC(=O)CSc2ccsc2[N+](=O)[O-])c(C)c1	5%	-4	6%	0%	18µM*	?
